Percent Effect data for 17 compounds are collected here from ChEMBL document CHEMBL3988442, “University of Dundee, Small-Polar-MMV Screening Library” (2021).

Experiment [1] addresses T1, Aspartate--tRNA(Asp/Asn) ligase (Mycobacterium tuberculosis (strain ATCC 25618 / H37Rv)) (UniProt P9WFW3).
T1 sequence (whole entry): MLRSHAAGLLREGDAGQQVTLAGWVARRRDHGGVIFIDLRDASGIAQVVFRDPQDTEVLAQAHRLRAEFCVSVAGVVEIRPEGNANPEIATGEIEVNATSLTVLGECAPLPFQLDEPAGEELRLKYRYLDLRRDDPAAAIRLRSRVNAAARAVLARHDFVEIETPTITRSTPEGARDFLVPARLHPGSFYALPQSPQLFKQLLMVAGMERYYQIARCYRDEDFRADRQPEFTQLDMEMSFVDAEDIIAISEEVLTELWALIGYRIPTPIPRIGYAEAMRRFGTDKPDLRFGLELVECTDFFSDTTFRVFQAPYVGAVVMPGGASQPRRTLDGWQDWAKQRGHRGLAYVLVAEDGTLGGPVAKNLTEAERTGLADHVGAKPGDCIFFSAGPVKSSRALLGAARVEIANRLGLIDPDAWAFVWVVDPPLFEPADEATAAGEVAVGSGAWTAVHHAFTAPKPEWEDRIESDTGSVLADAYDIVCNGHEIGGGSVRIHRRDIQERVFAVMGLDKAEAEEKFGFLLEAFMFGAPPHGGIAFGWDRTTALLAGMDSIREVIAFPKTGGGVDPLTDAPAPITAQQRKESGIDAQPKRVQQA
The experiment is described as follows: Assay for Asp RNA synthetase-1 from Mycobacterium tuberculosis. It is filed as functional. Further details: scale not given: direction of the effect not stated beside the values. The conditions noted are these: 30 µM.

Experiment [2] addresses Shiga toxin 2 (Escherichia coli O157:H7) (UniProt P09385+P09386). The experiment is described as follows: E. coli 0.157:H7 Shiga Toxin SOP - stx2 screening assay. The class given is functional. On the set-up: scale not given: direction of the effect not stated beside the values. The conditions noted are these: 30 µM.

As for `CC(C)c1n[nH]c(C(=O)Nc2ccnn2C(C)C)c1Br`, the figures for the Percent Effect in experiment [1] and in experiment [2] were -9.11% and -15.3%, respectively.
On the same counts, the results for `CN1CCC(Cc2cc(Nc3ncccn3)ncn2)CC1` are 7.7% and 7.59%.
On to `CCc1ccc(S(=O)(=O)Nc2cc(C(=O)O)c(F)cc2F)s1`, for which the values for the Percent Effect in experiment [1] and in experiment [2] were -4.19% and -16.1%, respectively.
On the same counts, the results for `CN(C)c1ccc(CNC(=O)c2ccc(Cl)cc2F)cc1` are -7.82% and 0.494%.
On the same counts, the results for `Cc1ccsc1CN(C)C(=O)Cn1nc(-c2ccc(F)cc2)oc1=O` are 10.3% and -7.45%.
On the same counts, the results for `CCc1n[nH]c(C2CN(C(=O)c3csnn3)CCO2)n1` (centres undefined) are 1.53% and 10.6%.
On to `CS(=O)(=O)N1CCC[C@]2(C[C@@H](Oc3ncccc3F)CO2)C1`, for which the results for the Percent Effect in experiment [1] and in experiment [2] were 7.67% and -11.6%, respectively.
On the same counts, the results for `COCCN(C)C(=O)c1ccc(OC)cc1O` are 0.638% and -28.1%.
On the same counts, the results for `O=C(Nc1ccccc1)C1CN(CC2CC2)CC12CCOCC2` (centres undefined) are 0.903% and -13.2%.
On the same counts, the results for `Cc1nc(CN2CCC3(CCN(c4ncc(F)cn4)C3)C2=O)cs1` (centres undefined) are 7.33% and -9.92%.
As to `CCC(=O)N1CCC2(CC1)COc1ccccc1S(=O)(=O)N(C)C2`, the Percent Effect in experiment [1] is -1.57%; in experiment [2] it was 6.18%.
On the same counts, the results for `CN1CCC(NC(=O)NCCNc2ccccn2)CC1` are 0.524% and -5.67%.
On the same counts, the results for `CCCNC(=O)CSc1nnc2[nH]c(=O)cc(CC)n12` are -6.58% and -11.3%.
On the same counts, the results for `Cc1oc(C(=O)O)cc1S(=O)(=O)Nc1ccc(Cl)c(F)c1` are 1.64% and 16.3%.
With `CC(C(=O)NCc1ccnc(Oc2ccc(F)cc2)c1)n1cncn1` (centres undefined), the Percent Effect is -5.88% in experiment [1] and 6.33% in experiment [2].
With `c1ncn(CC2CCCN2Cc2cn3ccsc3n2)n1` (centres undefined), the Percent Effect in experiment [1] is -3.37%; in experiment [2] it was -3.31%.
On the same counts, the results for `CC(C)(NCC(=O)NCC(F)(F)F)c1ccc2c(c1)OCCO2` are -0.335% and 22.1%.
